Assay results published in PubChem BioAssay (NCATS).
Results filed as inconclusive are left out. The source made the active and inactive calls. The call rests on the fitted dose curve; in most records, active means well fitted inhibition curve with a large enough effect; inconclusive means small, poorly fitted or top-dose-only effect; inactive means flat fitted curve, though single readings scatter.

How the values were obtained:
Assay in all cases: Cytotoxic Profiling of Annotated Libraries Using Quantitative High-Throughput Screening (AID 1296008); further: nearly all actives have a fitted effect of over 60% in size
Details in all cases: Five cell lines viability, CellTiter-Glo ATP luminescence, 48-72 h; max response: active compounds read low
CRL-7250 = normal cell line; test system: CRL-7250
How it was run: (§1)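 Cells exposed to compounds for 48 or 72 hr at 37 degrees Celsius. Viability read as ATP-coupled luminescence with CellTiter-Glo after 10 min at room temperature.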

HEK293 = test system: HEK293
How it was run: as §1

HaCat = test system: HaCat
How it was run: as §1

KB-3-1 = test system: KB-3-1
How it was run: as §1

NIH3T3 = test system: NIH3T3
How it was run: as §1

Measured: max response
On the % scale 0 is the no-effect control and ±100 the full control effect.

C=C(C(=O)O)C1CC(O)C2(C)CCCC(=C)C2C1 (stereo not given)
inactive: CRL-7250 -4.23% | HEK293 0.173% | HaCat -8.7% | KB-3-1 -0.72% | NIH3T3 2.65%

O=C(O)c1cc(I)ccc1NC(=O)[C@H](Cc1ccccc1)NCc1ccccc1
inactive: CRL-7250 -2.69% | HEK293 -1.33% | HaCat -2.36% | KB-3-1 -0.475% | NIH3T3 1.92%

CC(C)(O)/C=C/CC(C)(O)C1C(O)CC2(C)C3CCC4C(C)(C)C(=O)CCC4(C)C3CCC12C (stereo not given)
inactive: CRL-7250 -2.19% | HEK293 1.96% | HaCat -10.7% | KB-3-1 | NIH3T3 -0.144%

C/C1=C\CCC2=C[C@@H](OC2=O)c2c(C)coc2C1
inactive: CRL-7250 1.59% | HEK293 -3.99% | HaCat -3.91% | KB-3-1 2.55% | NIH3T3 -21.8%

C/C=C/C=C/C(=O)N1CC[C@]23c4ccccc4N[C@H]4N(C)c5cccc6c5[C@@]42CCN([C@H]6C2OC2(C)C)[C@H]13 (stereo not given in full)
inactive: CRL-7250 -2.8% | HEK293 -2.78% | HaCat -7.02% | KB-3-1 9.01% | NIH3T3 3.9%

OC[C@H]1O[C@@H](OCCc2ccc(O)cc2)[C@H](O[C@@H]2OC[C@](O)(CO)[C@H]2O)[C@@H](O)[C@@H]1O
inactive: CRL-7250 -6.14% | HEK293 0.652% | HaCat 1.3% | KB-3-1 8.69% | NIH3T3 -3.47%

O=S(=O)(c1ccccc1)c1cnc2c(N3CCNCC3)cccc2c1
inactive: CRL-7250 1.33% | HEK293 -8.82% | HaCat | KB-3-1 0.14% | NIH3T3 -14.1%
